# In the supplement of paper PMC6522484:
# “And” between values parts separate entries of the source, which are not always exact repeats. Equal values may be shown once. ± gives the standard deviation of the averaged measurements.
# Assays:
# DLD1 [1] = experiment: cell viability (CellTiter-Glo) relative to plate median (fraction of plate median); higher = more viable cells; settings: 5 µM; treatment time 24 h; reporter: 7TFP
# In short: (§1)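 Two independent replicates were averaged for each reported value. Library compounds were applied at a final 5 µM for 24 h to colorectal cancer cell lines stably expressing lentiviral TCF/Wnt firefly luciferase reporters. Firefly luciferase or CellTiterGlo luminescence from each well was normalised to the plate median.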
# HCT116 = experiment: as above; settings: 5 µM; treatment time 24 h; reporter: TCF4/Wnt
# In short: as §1
# SW480 [2] = experiment: as above; settings: 5 µM; treatment time 24 h; reporter: 7TFP
# In short: as §1
# DLD1 [3] = experiment: TCF/Wnt firefly luciferase reporter signal relative to plate median (fraction of plate median); higher = higher Wnt reporter signal; settings: 5 µM; treatment time 24 h; reporter: 7TFP
# In short: as §1
# SW480 [4] = experiment: as above; settings: 5 µM; treatment time 24 h; reporter: 7TFP
# In short: as §1
SMILES,cell viability (DLD1 [1]),cell viability (HCT116),cell viability (SW480 [2]),TCF/Wnt firefly luciferase reporter signal (DLD1 [3]),TCF/Wnt firefly luciferase reporter signal (SW480 [4])
CC1=C(/C=C/C(C)=C/C=C/C(C)=C\C(=O)O)C(C)(C)CCC1,1.02 ± 0.05,0.949 ± 0.1,0.967 ± 0.012,0.827 ± 0.097,0.872 ± 0.044
COc1ccc2oc3ccccc3c(=O)c2c1,1.075 ± 0.0071,1.05 ± 0.078,1.09 ± 0.05,1.15 ± 0.13,1.1 ± 0.078
CC(=O)OCC(=O)[C@@]12OC3(CCCC3)O[C@@H]1C[C@H]1[C@@H]3CCC4=CC(=O)C=C[C@]4(C)[C@@]3(F)[C@@H](O)C[C@@]12C,0.985 ± 0.021,0.896 ± 0.16,0.965 ± 0.023,0.82 ± 0.093,0.771 ± 0.28
COc1ccc(-c2cc(=O)c3c(OC(C)=O)cc(OC(C)=O)cc3o2)cc1,1.04 ± 0.064,1.07 ± 0.13,1.17 ± 0.057,1.09,1.21 ± 0.092
C[C@H]1C[C@@H]2[C@H]([C@@H](O)C[C@@]3(C)[C@H]2CC[C@]3(O)C(=O)CO)[C@@]2(C)C=CC(=O)C=C12,1.01 ± 0.029,1.02 ± 0.056,1.04 ± 0.014,0.9235 ± 0.005,1.02 ± 0.062
Oc1cc(O)c2c(c1)O[C@H](c1ccc(O)c(O)c1)[C@H](O)C2,0.953 and 0.936,1.03 and 0.956,1.01 and 1.06,0.934 and 1.07,0.985 and 1.08
COc1c(N2CCNC(C)C2)c(F)cc2c(=O)c(C(=O)O)cn(C3CC3)c12 (stereo not given),0.925 ± 0.18,0.911 ± 0.082,0.966 ± 0.048,0.933 ± 0.081,0.906 ± 0.041
COc1ccc(C2C(=O)c3ccccc3C2=O)cc1,0.997 ± 0.061,0.984 ± 0.08,1.01 ± 0.045,0.933 ± 0.095,0.94 ± 0.021
CCn1nc(C(=O)O)c(=O)c2cc3c(cc21)OCO3,1.01 ± 0.035,0.972 ± 0.015,0.988 ± 0.088,1 ± 0.11,0.875 ± 0.14
Cc1ccc(Cl)c(Nc2ccccc2C(=O)O)c1Cl,1.04 ± 0.067,1.06 ± 0.086,1 ± 0.052,1.04 ± 0.021,1.05 ± 0.064
CCCN(CCC)C(=O)C(CCC(=O)O)NC(=O)c1ccccc1 (stereo not given),0.921 ± 0.057,1.06 ± 0.035,0.904 ± 0.024,1.01 ± 0.024,1.06 ± 0.05
CC1=C(CC(=O)O)c2cc(F)ccc2/C1=C\c1ccc([S+](C)[O-])cc1 (stereo not given),0.941 ± 0.028,0.901 ± 0.018,0.949 ± 0.1,1.03 ± 0.23,1.03 ± 0.12
NS(=O)(=O)c1cc2c(cc1Cl)N=CNS2(=O)=O,0.965 ± 0.093,0.973 ± 0.081,0.891 ± 0.018,0.828 ± 0.18,0.984 ± 0.011
Cc1cccc(C(=O)O)c1O,1.02 ± 0.039,0.934 ± 0.078,0.96 ± 0.0099,0.869 ± 0.12,0.922 ± 0.059
CC(C)(C)NC[C@H](O)COc1nsnc1N1CCOCC1,0.966 ± 0.045,0.992 ± 0.17,0.9705 ± 0.0092,0.971 ± 0.084,1.04 ± 0.042
C[C@]12CC[C@@H]3c4ccc(OS(=O)(=O)O)cc4CC[C@H]3[C@@H]1CCC2=O,1.03 ± 0.035,1.12 ± 0.014,1 ± 0.014,1.24 ± 0.21,1.23 ± 0.028
O=c1c(O)c(-c2ccccc2)oc2cc(O)ccc12,1 ± 0.05,1.06 ± 0.057,1.035 ± 0.0071,1.01 ± 0.044,0.925 ± 0.1
C=CCCCCCCCCCCCC(O)CC(O)CO (stereo not given),1.1 ± 0.099,1.05 ± 0.11,1.05 ± 0.05,0.964 ± 0.05,1.03 ± 0.042
Cc1cc(=O)oc2cc(O)cc(O)c12,1.05 ± 0.042,1.11 ± 0.11,1 ± 0.053,0.888 ± 0.12,0.975 ± 0.12
CCc1cc(C(N)=S)ccn1,0.964 ± 0.035,1.02 ± 0.028,0.987 ± 0.0071,1.07 ± 0.078,1.09 ± 0.028
c1coc(CNc2ncnc3[nH]cnc23)c1,0.913 ± 0.09,0.845 ± 0.17,0.958 ± 0.04,0.996 ± 0.1,1.04 ± 0.042
O=c1c(-c2ccc(O)cc2)coc2cc(O)cc(O)c12,1.09 ± 0.021,1.03 ± 0.05,1.06 ± 0.021,1.065 ± 0.0071,1.12
CCN(CC)CCOC(=O)C1(C2CCCCC2)CCCCC1,0.98 ± 0.0014,1.02 ± 0.14,1.045 ± 0.0071,0.9375 ± 0.0078,1.045 ± 0.0071
C/C1=C\CCC(=O)C2CC(C)(C)C2CC1 (stereo not given),0.9755 ± 0.00071,0.908 ± 0.14,0.939 ± 0.012,0.918 ± 0.098,1.004 ± 0.0078
CC1(C)O[C@@H]2C[C@H]3[C@@H]4CCC5=CC(=O)C=C[C@]5(C)[C@H]4[C@@H](O)C[C@]3(C)[C@]2(C(=O)CO)O1,0.999 ± 0.03,1.06 ± 0.05,0.977 ± 0.033,0.979 ± 0.086,0.9755 ± 0.0078
CCOC(=O)[C@H](CCc1ccccc1)N[C@@H](C)C(=O)N1[C@H](C(=O)O)C[C@H]2CCCC[C@@H]21,0.923 ± 0.14,1.02 ± 0.068,0.98 ± 0.026,0.912 ± 0.052,0.974 ± 0.093
COc1cc2c(cc1OC)Cc1cc(OC)c(OC)cc1Cc1cc(OC)c(OC)cc1C2,1.02 ± 0.055,0.97 ± 0.16,1.02 ± 0.033,1.1 ± 0.15,0.865 ± 0.045
CC[C@H](C)C(=O)O[C@H]1C[C@H](O)C=C2C=C[C@H](C)[C@H](CC[C@@H](O)C[C@@H](O)CC(=O)O)[C@H]21,1.03 ± 0.014,1.02 ± 0.028,0.989 ± 0.0028,1.04 ± 0.076,0.928 ± 0.16
Cc1nc2ccccc2c(=O)[nH]1 [2-Methyl-3H-quinazoline-4-on],0.991 ± 0.011,1.06 ± 0.064,0.979 ± 0.044,1.01 ± 0.09,1.1 ± 0.021
